This is an account of results in PubChem BioAssay (NCI).

What all share (test): NCI-60 one-dose screen, 48 h (100 = growth as untreated, 0 = no growth, -100 = all killed)
The subject of assay [1] is HCT-15 colon. To be noted: 10 µM unless noted.
The test system of assay [2] is HT29 colon. The note with it: 10 µM unless noted.
Assay [3] concerns SNB-75 CNS. To be noted: 10 µM unless noted.
Assay [4] has as its system SNB-19 CNS. To be noted: 10 µM unless noted.
In assay [5] the test system is U251 CNS. The note with it: 10 µM unless noted.
For assay [6], the system named is PC-3 prostate. The note with it: 10 µM unless noted.
In assay [7] the test system is SK-MEL-5 melanoma. To be noted: 10 µM unless noted.
Assay [8] concerns UACC-62 melanoma. To be noted: 10 µM unless noted.
Assay [9] relates to LOX IMVI melanoma. The note with it: 10 µM unless noted.
For assay [10], the system named is SK-MEL-28 melanoma. To be noted: 10 µM unless noted.
Assay [11] relates to SK-MEL-2 melanoma. To be noted: 10 µM.
The test system of assay [12] is EKVX NSCLC. To be noted: 10 µM unless noted.
Assay [13] relates to SN12C renal. To be noted: 10 µM unless noted.
The test system of assay [14] is UO-31 renal. To be noted: 10 µM unless noted.
For assay [15], the system named is TK-10 renal. To be noted: 10 µM unless noted.
Assay [16] has as its system ACHN renal. The note with it: 10 µM unless noted.
Assay [17] relates to A498 renal. To be noted: 10 µM unless noted.
Assay [18] relates to CCRF-CEM leukemia. The note with it: 10 µM unless noted.
The subject of assay [19] is MOLT-4 leukemia. The note with it: 10 µM unless noted.

The structures appear in SMILES notation. This is part of a sample that, as a whole, favours compounds with a hit. Of some 83,000 tested, about 20% had one in any assay.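 Plates (96-well) were seeded with cells, treated with compound at one concentration, and incubated for 48 hours before percent growth was determined.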 Unmarked numbers belong to inactive results. Activity calls are given as the source filed them. How the source made its calls: active means growth percent below 10; inactive means the rest.

`CN1CCN(Cc2ccc(NC(=O)c3[nH]ncc3Nc3ncnc4sc5c(c34)CCCC5)cc2)CC1`: the growth in assay [1] was -69.3% (active); in assay [2], -36.9% (active); in assay [3], -94.2% (active); in assay [4], -88.8% (active); in [5] it was -84.2% (active); in [6] it was -77.8% (active). The growth in assay [7] is -99.9% (active); in assay [8], 4.67% (active); in assay [9] it was -91.7% (active); in [10] it was -78.9% (active); in [11], -53.7% (active); in assay [12], -71.2% (active). The growth in assay [13] is -44.2% (active); in assay [14] it was -82.9% (active); in [15], -96.6% (active); in assay [16] it was -100% (active); in [17], -60.5% (active); in assay [18] it was -16.2% (active). Further, the growth in [19] was -62.5% (active).
For `N#CC(C#N)=NO`, the growth is 104% in assay [1]; 91.7% in assay [2]; 89.1% in assay [3]; 102% in [4]; 95.2% in [5]; 71.8% in [6]. In addition, the growth in assay [7] was 108%; in assay [8], 102%; in assay [9] it was 95.8%; in [10], 110%; in [11], 100%; in assay [12] it was 92.4%. The growth in [13] was 106%; in assay [14], 98.6%; in [15], 93.9%; in [16], 98.4%; in assay [17], 102%; in assay [18], 87%. Besides, in assay [19], the growth is 99.8%.
In the case of `C[C@@H](C[C@H](CCO)c1cc(C(F)(F)F)cc(C(F)(F)F)c1)c1ccc2ccccc2c1`, the growth in [1] is 76.7%; in assay [2], 71.2%; in assay [3], 88.5%; in assay [4], 107%; in assay [5], 91.5%; in assay [6], 83%. The growth in assay [7] is 105%; in [8], 90.4%; in [9], 87.3%; in assay [10], 86.7%; in assay [11] it was 82.2%; in assay [12] it was 81.3%. The growth in [13] was 96.4%; in assay [14], 79%; in assay [15], 95%; in assay [16], 98.7%; in assay [17] it was 120%; in assay [18], 84.2%. The growth in assay [19] was 71%.
With `CC12O[C@H](C[C@@H](OC(=O)CCC(=O)O)[C@H]1O)n1c3ccccc3c3c4c(c5c6ccccc6n2c5c31)C(=O)NC4=O`, the growth in assay [1] is 15%; in assay [2] it was 21.2%; in assay [3], -8.7% (active); in assay [4], 43.2%; in assay [5], 50.6%; in [6], 48%. The growth is -19% (active) in [7]; -6.1% (active) in assay [8]; 15.9% in [9]; 33.8% in assay [10]; 23.3% in [11]; 42.9% in assay [12]. Besides, the growth was 38.9% in assay [13]; -15.9% (active) in assay [14]; 2.26% (active) in assay [15]; 19.4% in [16]; -30.6% (active) in [17]; 7.97% (active) in assay [18]. Besides, in assay [19], the growth is 5.17% (active).
Take `Cc1ccc2oc(=O)cc(-c3cc(-c4cc5ccccc5oc4=O)nc(N)c3C#N)c2c1`: the growth in assay [1] was 91.1%; in assay [2] it was 68.3%; in assay [3] it was 34%; in assay [4], 75.8%; in assay [5], 54.3%; in assay [6], 69%. Besides, the growth in [7] is 60.8%; in assay [8], 81.5%; in [9], 78.2%; in [10] it was 76.7%; in assay [11], 87.2%; in assay [12], 79%. For the same compound, the growth in assay [13] was 68.2%; in [14], 48.5%; in [15] it was 71.9%; in assay [16], 41.6%; in assay [17] it was 80.1%; in assay [18], 93.7%. Besides, the growth in assay [19] was 93.9%.
Take `O=CC(OC(=O)c1ccccc1)C(OC(=O)c1ccccc1)C(COC(c1ccccc1)(c1ccccc1)c1ccccc1)OC(=O)c1ccccc1` (configuration not stated): the growth in assay [1] was 48.8%; in assay [2], 52.6%; in [3], 94%; in [4] it was 78.8%; in assay [5], 19%; in assay [6], 3.19% (active). Besides, the growth in assay [7] is 70.3%; in assay [8], 63.4%; in assay [9], 13.8%; in assay [10], 0.343% (active); in assay [11], 96.7%; in [12] it was 88.8%. Further, the growth was 61.8% in [13]; 19.8% in assay [14]; 77.8% in assay [15]; 60% in [16]; 122% in assay [17]; -18.6% (active) in [18]. Besides, the growth in assay [19] was -14.6% (active).
Consider `COc1cc2c3c(c1)nc(C)n3CCC2`, for which the growth in assay [1] is 98.2%; in assay [2], 97.2%; in assay [3], 83.4%; in assay [4], 101%; in assay [5], 91.9%; in [6], 90.1%. Moreover, the growth was 97.4% in [7]; 100% in assay [8]; 92.7% in [9]; 106% in assay [10]; 100% in assay [11]; 95.5% in [12]. Moreover, the growth was 99.6% in [13]; 91.1% in assay [14]; 99% in assay [15]; 108% in assay [16]; 100% in [17]; 93.2% in assay [18]. Besides, the growth in [19] is 98.4%.
For `CC(C)=CCc1cc2c(cc1O)C1=C(C(=O)C3=C(C1=O)S(=O)(=O)CCN3)C(C=C(C)C)O2` (configuration not stated), the growth in assay [1] is -11.5% (active); in [2] it was -30.5% (active); in assay [3] it was -81.1% (active); in assay [4] it was -91.1% (active); in [5] it was -81.3% (active); in [6], 10.2%. The growth in [7] is -99.5% (active); in assay [8], -32.3% (active); in [9], -65.8% (active); in [10], -75.9% (active); in [11], -53.9% (active); in assay [12], -26.1% (active). The growth in [13] is -36.7% (active); in [14], -2.94% (active); in assay [15], 7.58% (active); in [16], -22.1% (active); in assay [17], -70% (active); in [18], 1.85% (active). Further, the growth in assay [19] was -38.2% (active).
`CCCc1cc2cc(-n3nc(C)c4c3CC(C)(C)CC4=O)cc(NC3CCC(O)CC3)c2c(=O)[nH]1` (configuration not stated): the growth is 23.6% in assay [1]; 8.7% (active) in assay [2]; 49.4% in assay [3]; 40% in assay [4]; 25.6% in assay [5]; 33% in assay [6]. The growth is 15.8% in [7]; 14.1% in assay [8]; -18.4% (active) in [9]; 36.4% in assay [10]; 41.6% in assay [11]; 47.7% in [12]. In addition, the growth in assay [13] was 41.4%; in assay [14] it was 29.7%; in assay [15], 40.8%; in assay [16], 28.8%; in assay [17] it was 64%; in assay [18], 20.3%. The growth in assay [19] was 14.7%.
Regarding `CCN1CCN(c2nc(C)cc(N(CCNc3ccnc4cc(Cl)ccc34)Cc3ccc4c(c3)OCO4)n2)CC1`, the growth was -6.94% (active) in assay [1]; -13.4% (active) in [2]; 9.98% (active) in assay [3]; 29.9% in assay [4]; -44.6% (active) in assay [5]; 50.7% in assay [6]. Also, the growth is -96.6% (active) in assay [7]; 44.9% in [8]; -74.5% (active) in [9]; -72% (active) in [10]; -55.8% (active) in [11]; 68.2% in assay [12]. The growth in assay [13] was 59.3%; in [14], -41.7% (active); in assay [15] it was -47.1% (active); in assay [16], -17.2% (active); in [17], 53.2%; in [18], -1.37% (active). Also, the growth in assay [19] was -3.96% (active).
`CC(C)c1ccc(/C=N/Nc2nc3ccccc3s2)cc1`: the growth in assay [1] is 83.9%; in [2] it was 78.8%; in assay [3], 103%; in assay [4], 97.7%; in [5], 80.8%; in assay [6], 77.9%. Besides, the growth in assay [7] is 91.6%; in assay [8], 87%; in [9], 89.1%; in assay [10], 108%; in [11], 106%; in [12], 87.2%. Besides, the growth in assay [13] is 86.3%; in assay [14] it was 57.1%; in [15], 148%; in assay [16], 103%; in assay [17] it was 92.8%; in [18], 84.8%. Besides, the growth in assay [19] was 70.5%.
On to `Cc1cc(N(CCNc2ccnc3cc(Cl)ccc23)Cc2cccs2)nc(Cl)n1`, for which the growth in [1] is 1.01% (active); in assay [2], -21.5% (active); in assay [3], -84.5% (active); in assay [4], 38.3%; in assay [5] it was -57.3% (active); in [6], 21.1%. Also, the growth was -31.2% (active) in assay [7]; 13.4% in assay [8]; -74.4% (active) in assay [9]; -43.4% (active) in assay [10]; -58.2% (active) in assay [11]; 33.9% in [12]. The growth in [13] was -15.9% (active); in assay [14] it was -79.4% (active); in [15] it was -93% (active); in assay [16], -88% (active); in assay [17] it was -6.31% (active); in assay [18] it was -2.45% (active). In assay [19], the growth is -38.2% (active).
Take `O=C(Cn1c(=O)ccn(CCCCCCCCOc2ccc(Br)cc2)c1=O)Nc1ccc(Oc2ccc(Cl)cc2)cc1`: the growth in [1] was 80.4%; in [2], 66%; in assay [3], 70.8%; in assay [4], 78.7%; in [5], 74.1%; in [6] it was 44.6%. Also, the growth in [7] was 28.7%; in [8], 36.1%; in assay [9], 51.1%; in assay [10], 72.8%; in [11], 71%; in assay [12], 50.6%. Further, the growth in assay [13] was 67.1%; in assay [14] it was 32.7%; in assay [15] it was 69.6%; in assay [16], 69.1%; in assay [17], 54.8%; in assay [18], 54.6%. The growth in [19] was 47.6%.
